Cycloheximide cs – counter-screen for Shiga toxin inhibitors: cycloheximide protein synthesis inhibition | cell reporter, cycloheximide protein synthesis inhibition counterscreen | max response, % | 12% of 300,000 active; in the data active means max response mostly above about 13%, no sharp cut-off; inactive means mostly below about 14%; further: read at 38.3 µM for the half of the compounds with a filed dose; 0% is about no effect
Sm TGR block – S. mansoni TGR enzyme inhibition; purified TGR, DTNB reduction, TNB absorbance 405 nm; Potency, µM (titrated, usually from 114 µM), without a hit: at the top dose activity change, negative = inhibition, hits mostly inhibitors; 3% of 360,000 active; active means well fitted inhibition curve with a large enough effect; inconclusive means small, poorly fitted or top-dose-only effect; inactive means no such curve, though single readings can be large or run the other way; further: potency means the concentration at half of the fitted maximal effect; on the % scale 0 is the no-effect control and ±100 the full control effect; nearly all actives have a fitted effect of over 60% in size
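First, TGR (20 nM dispensed) and NADPH were mixed with compound. Second, a 15 min room-temperature incubation followed. Third, further NADPH and then DTNB were added to start the reaction. Finally, TNB absorbance was monitored kinetically.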
FMDV inh – foot and mouth disease virus antiviral activity; Potency, µM (highest dose often 57.9 µM), inactives show at the top dose activity change, negative = inhibition, most hits filed as inhibitors; FMDV antiviral cell-based qHTS; 1.2% of 410,000 active; calls by dose curve; tested in HEK293T cells; further: read-out not given here; potency means the concentration at half of the fitted maximal effect; on the % scale 0 is the no-effect control and ±100 the full control effect; nearly all actives have a fitted effect of over 45% in size
Shiga inhibitor – inhibitors of Shiga toxin in Vero cells; Vero cells, Shiga toxin protein synthesis inhibition reporter; inhibition, % at 38.7 µM; 9.2% of 290,000 active; AID 2315; in the data active means inhibition mostly above about 28%, no sharp cut-off; inactive means mostly below about 43%; further: 0% is about no effect
Starred values were filed as active, the others as inactive; i = inactive; ? = inconclusive; / = not tested or not shown; + = active, no number. This is a sample that favours compounds with a hit; in the whole collection about 12% have one here.

SMILES	Cycloheximide cs	Sm TGR block	FMDV inh	Shiga inhibitor
CN1CCN(C(=O)CCCOc2ccc(Cl)cc2Cl)CC1	10	7%	-1%	-7
C/C(=N\NC(=O)c1cccc(N/N=C(\C)c2cc(O)ccc2O)c1)c1cc(O)ccc1O	32*	-27%	0%	88*
CCOc1ccc(C(=O)NCCn2cc(SCC(=O)Nc3cc(C)on3)c3ccccc32)cc1	15*	0%	?	18
CCc1ccc(-n2nc3cc(C)c(NC(=O)c4cc(OC)cc(OC)c4)cc3n2)cc1	/	-3%	10%	/
CCn1c(C)cc(C=C2C(=O)c3ccccc3C2=O)c1C	62*	/	-76%	82*
COc1cccc(NC(=O)CN2C(=O)C3(SCC(=O)N3c3cc(C)cc(C)c3)c3ccccc32)c1 (stereo not given)	/	-6%	-20%	/
CCOC(=O)C(CC)N1CCN(Cc2ccc(F)cc2)C(=O)C1=O (stereo not given)	/	0%	-25%	/
CCCCCCC(=O)N/N=C/c1c(O)n(CCc2ccccc2)c(=O)[nH]c1=O	-3	-8%	-6%	1
COc1cccc(-c2ccc(SCC(=O)N3CCOCC3)nn2)c1	2	1%	31%	22
Cn1ccc(C(=O)N2CCCc3ccccc32)n1	-2	12%	-23%	-3
c1ccc(Cn2c(NCc3ccncc3)nc3ccccc32)cc1	26*	-5%	-10%	52*
CCCc1cc(=O)[nH]c(NCCc2ccccc2)n1	-3	0%	24%	3
COc1ccc(-c2nc3cnc(N4CCNCC4)nc3n(CCc3ccccc3)c2=O)cc1	/	/	-10%	/
Cc1cc(NC(=O)c2sc3ccccc3c2O)no1	62*	-23%	-27%	82*
COc1cccc(/C=N/n2c(SC)nnc2-c2ccccc2)c1OC	-2	0%	?	-15
O=C(NC1CCC1)C1CCC(=O)N(Cc2ccccc2F)C1 (stereo not given)	32*	0%	17%	8
S=C(Cc1ccccc1)NCCc1ccccc1	/	0%	35%	/
COc1cccc(C(=O)Nc2ccc3nc4n(c(=O)c3c2)CCCC4)c1	23*	3%	16%	56*
COC(=O)c1cc2c(s1)-c1ccccc1CC2	62*	0%	28%	+
CC(=O)NS(=O)(=O)c1ccc(NC(=O)/C=C/c2ccco2)cc1	-3	3.5µM*	-8%	3
CN1CCN(S(=O)(=O)c2ccc(C(=O)Nc3ccccc3)cc2)CC1	19*	1%	17%	63*
Cc1cccc(C(=O)NC(=O)Nc2ccc(-c3cc(C(F)(F)F)nn3-c3ccccc3)cc2)c1	/	17%	?	/
Cc1cccc(C2=NOC(=O)/C2=C\c2ccccc2F)c1	/	-5%	-11%	/
COc1ccc(/C=C/c2ccc3cccc(O)c3n2)c(OC)c1OC	39*	1%	-29%	113*
CN(Cc1ccon1)Cc1cn(C)nc1-c1cccc(Cl)c1	33*	12%	-12%	71
SMILES	Cycloheximide cs	Sm TGR block	FMDV inh	Shiga inhibitor
Cc1ccccc1-c1nc(-c2ccc(Br)o2)no1	44*	-23%	4%	97*
COc1ccc(-c2cc(C(=O)Oc3ccc(C#N)cc3)no2)cc1	/	12%	0%	/
Cc1cccc(CNC(=O)c2ccc3nc(-c4ccccc4)c(-c4ccccc4)nc3c2)c1	/	4%	-19%	/
CC(C)Sc1nc(NCc2ccco2)c2c3c(sc2n1)COC(C)(C)C3	21*	22µM*	19%	92*
O=C(NCc1csc(-c2cccs2)n1)c1ccccc1	32*	-27%	51%	38*
CCc1nc2cc(C(=O)N[C@H]3CCCCNC3=O)cc(NC(=O)c3ccccc3OC)c2n1C	/	/	-20%	/
Cc1ccc(-n2nc(C)c3nc(CCC(=O)Nc4cccc(C)c4C)c(=O)n(C)c32)cc1	/	4%	-4%	/
COc1ccc(NC(=O)Cn2c(=O)n(CCC(=O)NCCc3ccc(OC)c(OC)c3)c(=O)c3ccccc32)cc1Cl	/	5%	-12%	/
CCNC(=S)N/N=C/c1sc(N2CCCCC2)nc1-c1cccs1	30*	7%	12%	+
Cc1nc2ccc(S(=O)(=O)NC(CC(C)C)C(=O)NCc3ccc(Cl)cc3)cc2s1 (stereo not given)	/	-2%	-7%	/
CC[C@H](NC(=O)[C@H](CCCN=C(N)N)NC(=O)[C@H](Cc1c[nH]c2ccccc12)NC(=O)[C@@H](N)CS)C(=O)N[C@@H](CCCN=C(N)N)C(=O)N[C@@H](Cc1ccc(O)cc1)C(N)=O	-9	/	/	3
O=[N+]([O-])c1cccnc1NCCc1c[nH]c2ccccc12	31*	3%	54%	68*
COc1cccc(C2=CC(c3ccc(N(C)C)cc3)n3nnnc3N2)c1 (stereo not given)	25*	?	-7%	50*
COc1ccc(-c2onc(C)c2C)cc1S(=O)(=O)Nc1ccc(OC(F)(F)F)cc1	/	-2%	24%	/
CCCC1=Nc2cc(C(=O)NCc3ccccc3)ccc2Sc2ccccc21	/	-1%	-10%	/
CC1CCc2c(sc(NC(=O)c3cc4nc(-c5ccc(Cl)cc5)cc(C(F)(F)F)n4n3)c2C#N)C1 (stereo not given)	/	-7%	-6%	/
CCOC(=O)CN1NC2(CCC(C(C)(C)C)CC2)NC1=S (stereo not given)	8	12%	3%	-21
CC(=O)c1ccc(Sc2ccccc2)cc1	19	1%	17%	13
O=C(/C=C/c1ccccc1[N+](=O)[O-])Nc1cccnc1	36*	-4%	29%	45*
CC(OC(=O)c1cccc(S(=O)(=O)N2CCN(C)CC2)c1)C(=O)Nc1ccc(C(N)=O)cc1 (stereo not given)	/	-2%	-4%	/
CC1=C[C@@H]2c3cccc4[nH]cc(c34)C[C@H]2N(C)C1	-1	2.2µM*	-5%	-8
Cc1nn(-c2ccc(N3CCCCC3)nn2)c(C)c1CCC(=O)NCc1ccccc1	/	-1%	9%	/
O=C(COc1ccc(F)cc1)N1CCC(Cc2ccccc2)CC1	14*	7%	5%	52
CN(C)c1ccc(C(=O)N=c2sccn2C)cc1[N+](=O)[O-]	18*	-9%	0%	42*
Cc1[nH]c2ccccc2c1/C=C/c1nc2ccccc2c(=O)n1CCO	25*	-3%	-7%	49*
SMILES	Cycloheximide cs	Sm TGR block	FMDV inh	Shiga inhibitor
Cc1nc2ccc(Cl)cc2nc(C)/c1=N\O	28*	?	0%	50
COc1cc2c(cc1Cl)/C(=C\CCN(C)C)c1ccccc1S2	-4	28µM*	-21%	-12
C#CCN(C)CCCOc1ccc(Cl)cc1Cl	27*	1%	0%	81*
CC(C)c1ccc(CNc2nc(-c3ccco3)nn2S(=O)(=O)c2ccc(F)cc2)cc1	/	-2%	-4%	/
Cc1ccc(OCCn2nnc3sc4c(c3c2=O)CCC(C)C4)cc1 (stereo not given)	/	-2%	2%	/
CC(=O)OC(C)(C)/C=C/C(=O)[C@](C)(O)C1[C@H](O)C[C@@]2(C)C3CC=C4C(C=C(O[C@@H]5O[C@H](CO)[C@@H](O)[C@H](O)[C@H]5O)C(=O)C4(C)C)[C@]3(C)C(=O)C[C@]12C (stereo not given in full)	/	/	0%	/
COc1ccc(-c2cc(C(=O)N3CCCC3)c3ccccc3n2)cc1	36*	-29%	14%	45*
NC(=O)N/N=C/c1sc(=O)n(-c2ccccc2)c1Cl	16*	32µM*	23%	47
CC1C/C(=C\c2cccnc2)C(=O)/C(=C/c2cccnc2)C1 (stereo not given)	-6	?	3.5µM*	-13
CN(C)C(=O)Oc1ccc(-c2cn3cc(Cl)ccc3n2)cc1	50*	0%	0%	55*
Cc1cccc(Nc2nc(N)c([N+](=O)[O-])c(NCCO)n2)c1	-3	16%	9%	-9
CSCc1ccc(C(=O)OCc2nc3ccccc3s2)o1	/	/	23%	/
Cc1ccc2ccc3cc(C(=O)N4CCN(c5ccccc5)CC4)nc3c2[nH]1	/	10%	?	/
Cc1ccc(C)c(-c2ccc(C(=O)O)o2)c1	23	/	/	i

Source: PubChem BioAssay (National Center for Advancing Translational Sciences (NCATS))
